# Compounds without any hit were thinned out: in the full panel of roughly 83,000, 20% have a hit.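 Results are percent growth after 48 hours of single-concentration exposure. 100 means growth as in untreated cells, lower positive values show inhibition; negative values down to -100 show cell death.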 Unmarked numbers belong to inactive results. Calls of active or inactive are those of the source.
# Tested on: NCI-H460 lung
# Assay: NCI-60 one-dose screen, 48 h (100 = growth as untreated, 0 = no growth, -100 = all killed)
# Details: 10 µM
# Method: Growth inhibition of the NCI-H460 human Non-Small Cell Lung tumor cell line is measured as a screen for anti-cancer activity. Cells are grown in 96 well plates and exposed to the test compound for 48 hours. Compounds are tested at a single concentration, which is 10^-5 M for most compounds. The reported endpoint is percent growth (GI% or GIPRCNT), where numbers from 0 - 100% represent growth inhibition, and numbers from -100% - 0 represent cell death. For example, a value of 40 represents 60% growth inhibition. A value of 0 means no net growth occurred over the course of the experiment. A value of -40 indicates 40% of cells at the beginning of the experiment died by the end of the experiment. A value of -100 means all cells are dead at the end of the experiment.
# NCI-60 Human Tumor Cell Lines Screen was performed using the standard one-dose NCI protocol, which is described in more detail at https://dtp.cancer.gov/discovery_development/nci-60/default.htm.
# Compounds with GIPRCNT values below 10 were considered active. Activity score was based on GIPRCNT using the following formula: […]
# Score is 0 for GIPRCNT values of 100 or above, 50 for GIPRCNT values of 0, and 100 for GIPRCNT values of -100.
row,Compound,growth
1,NNc1ccccc1C(=O)O,110%
2,Cc1cc(Cc2cc(C)c(N)cc2N)c(N)cc1N,101%
3,CCN(CC)C(=O)/C=C(/C)c1ccccc1,104%
4,Cc1ccc(C)n1-c1ccsc1C(=O)NNC(=O)CCl,101%
5,CC(=O)Cc1ccc(-c2ccccc2)cc1,103%
6,Cc1ccc(/C=C2\SC(=S)N(c3ccc(F)cc3)C2=O)o1,33.7%
7,CCOc1ccccc1/C=N/Nc1nc2ccccc2o1,102%
8,C#C[C@H]1CCCCCC1O (stereo not given in full),106%
9,CC1=NN(c2ccccc2)C(=O)/C1=C\N1CC(=O)NC1=S,98.6%
10,COc1ccc2c(NCCCCCCCCNc3c4ccccc4nc4cc(OC)ccc34)c3ccccc3nc2c1,-100% (active)
11,COC(=O)/C=C\C(=O)OC,111%
12,O=C1N(C[P+](c2ccccc2)(c2ccccc2)c2ccccc2)CCCN1C[P+](c1ccccc1)(c1ccccc1)c1ccccc1,107%
13,COCCOCCCl,104%
14,Nc1ncnc2c1nc(N)n2C1OC(CO)C(O)C1O (stereo not given),-60.3% (active)
15,CCCCC(=O)c1ccc(OC)cc1,104%
16,CC(=O)Nc1cccc(Cl)c1C,106%
17,O=C(CC(=O)c1ccccc1O)c1ccccc1,88.8%
18,NC(N)=Nc1cc2ccccc2c2ccccc12,86.8%
19,CN(C)c1ccc(S(=O)(=O)O)cc1,109%
20,NCCCN,108%

row,Compound,growth
1,COC(=O)c1ccc(NC(=O)CCl)cc1,47.5%
2,CCCCN(CCCC)CCCO,109%
3,O=C(O)c1ccc(S(=O)(=O)O)cc1,109%
4,CC(O)COc1ccc(-c2ccccc2)cc1 (stereo not given),99.2%
5,CCN1C(=O)/C(=C/C=C/N(C)c2ccccc2)SC1=S,94.7%
6,CCCC(C)OCC(=O)O (stereo not given),103%
7,CC(=O)OCCO,111%
8,COc1cc(OC)c2ccc(=O)oc2c1,104%
9,Cc1nc2ccccc2c2nnc(SCC(=O)N(Cc3ccccc3)c3ccccc3)n12,107%
10,CC1(C)N=C(N)N=C(N)N1c1ccc(Cl)cc1,18.3%
11,CO[C@H]1C[C@@H]2CC[C@@H](C)[C@@](O)(O2)C(=O)C(=O)N2CCCC[C@H]2C(=O)O[C@H]([C@H](C)C[C@@H]2CC[C@@H](O)[C@H](OC)C2)CC(=O)[C@H](C)C=C(C)[C@@H](O)[C@@H](OC)C(=O)[C@H](C)C[C@H](C)/C=C/C=C/C=C1C,45.1%
12,COc1cc(/C=C/C(=O)c2ccccc2)cc(OC)c1OC,70.7%
13,CC1(O)OC(COc2ccc(Cl)cc2)COC1O (stereo not given),106%
14,COc1cccc(COC(=O)Nc2ccccc2)c1OC,103%
15,O=C1C=C(Nc2ccc([N+](=O)[O-])cc2)c2ccccc2C1=O,46.4%
16,C#CC(C(C)C)N(CCO)CCCC (stereo not given),101%
17,CCOC(=O)Nc1nn[nH]n1,99.9%
18,CCOC(=O)C(CCC(C)C)C(=O)OCC,106%
19,c1ccc(Cc2ccccc2)cc1,109%
20,COC(=O)Nc1nc2ccc(C(=O)c3cccs3)cc2[nH]1,7.45% (active)
